{"source": "PubChem BioAssay AID1445", "about": "(SRMLSC, 2008)", "note": "Hit rate of the full screen: of about 220,000 compounds, about 910 (0.41%) were called active. The sample holds actives, similar compounds and a random draw of the others, so the mix is not that of the screen. Entries with a potency or affinity are not part of this list. A number with no mark means an inactive call.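 The calls were made as follows: active = primary inhibition above the hit cutoff, then over 50% inhibition at one or more dose response concentrations (cut at about 23% in these data, passing the limit was not always enough); inconclusive = conflicting primary data, or primary hits not chosen for dose response; inactive = low primary inhibition, or under 50% at every dose.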"}
{"biological_target": "Aminopeptidase N (Plasmodium falciparum (isolate 3D7)) (UniProt O96935)", "sequence (O96935 whole entry, looked up)": "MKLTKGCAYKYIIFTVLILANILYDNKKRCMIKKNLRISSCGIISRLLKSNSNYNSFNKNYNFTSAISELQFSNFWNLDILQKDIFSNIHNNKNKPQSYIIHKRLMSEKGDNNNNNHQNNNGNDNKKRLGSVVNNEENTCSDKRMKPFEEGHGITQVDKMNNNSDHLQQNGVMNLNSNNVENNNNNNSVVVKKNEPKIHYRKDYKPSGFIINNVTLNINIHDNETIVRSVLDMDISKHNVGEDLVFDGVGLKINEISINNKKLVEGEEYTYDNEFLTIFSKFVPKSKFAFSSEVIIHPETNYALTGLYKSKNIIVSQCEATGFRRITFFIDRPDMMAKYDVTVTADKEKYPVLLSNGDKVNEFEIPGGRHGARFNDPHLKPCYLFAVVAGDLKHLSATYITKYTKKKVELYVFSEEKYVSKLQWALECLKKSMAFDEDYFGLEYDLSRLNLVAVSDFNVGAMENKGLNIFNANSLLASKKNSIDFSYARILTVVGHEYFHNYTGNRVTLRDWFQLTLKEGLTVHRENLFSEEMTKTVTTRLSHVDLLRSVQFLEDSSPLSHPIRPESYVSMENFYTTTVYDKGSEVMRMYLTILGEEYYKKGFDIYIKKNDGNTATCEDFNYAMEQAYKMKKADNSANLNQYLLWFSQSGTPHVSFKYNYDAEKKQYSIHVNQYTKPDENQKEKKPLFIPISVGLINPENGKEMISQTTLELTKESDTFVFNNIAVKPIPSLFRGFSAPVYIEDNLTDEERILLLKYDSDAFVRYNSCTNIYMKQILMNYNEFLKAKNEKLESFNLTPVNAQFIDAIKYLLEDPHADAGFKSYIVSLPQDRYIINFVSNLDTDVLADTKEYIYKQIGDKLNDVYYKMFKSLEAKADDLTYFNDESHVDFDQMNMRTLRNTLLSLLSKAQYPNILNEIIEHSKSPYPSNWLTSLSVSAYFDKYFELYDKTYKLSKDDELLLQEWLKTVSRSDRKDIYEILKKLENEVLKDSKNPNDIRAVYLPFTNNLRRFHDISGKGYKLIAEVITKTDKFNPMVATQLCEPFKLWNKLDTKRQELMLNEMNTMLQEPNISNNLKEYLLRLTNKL", "experiment": "P. falciparum M1AAP inhibitors, biochemical, fluorogenic H-Leu-NHMec substrate, 1536-well (AID 1445);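 also: plate controls were DMSO full reaction for no effect and no enzyme background for full effect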", "conditions": "recombinant M1AAP, H-Leu-NHMec fluorogenic kinetic assay; at 30 µM, hits give high values unless noted"}
{"smiles": "CC(=O)N1CCN(C(=O)COc2ccc(Br)cc2)CC1", "inhibition": "1.6%"}
{"smiles": "CCOC(=O)c1ccc(NC(=O)CSc2ncccn2)cc1", "inhibition": "25.8% (active)"}
{"smiles": "N#C/C(=C\\c1ccc(Cl)cc1)c1nc2ccccc2o1", "inhibition": "15.7%"}
{"smiles": "CC1CCCCN1C(=O)c1cc2nc(-c3ccccc3)cc(-c3ccccc3)n2n1", "note": "(centres undefined)", "inhibition": "2.04%"}
{"smiles": "COc1ccc(C(=O)/C=C/Nc2cc(C)on2)cc1", "inhibition": "8.8%"}
{"smiles": "CC12CC(NC(=O)N1CCc1ccccc1)c1ccccc1O2", "note": "(centres undefined)", "inhibition": "4.6%"}
{"smiles": "CC1(C)CC(=O)C(C=NCCN2CCN(C(=S)NC3CCCCC3)CC2)=C(O)C1", "inhibition": "-1.18%"}
{"smiles": "CCC(=O)NC(=S)Nc1ccc(N2CCOCC2)cc1", "inhibition": "4.46%"}
{"smiles": "O=C(NNC(=O)c1ccccc1Cl)c1ccccc1Cl", "inhibition": "-3.69%"}
{"smiles": "O=C(NCc1cccs1)C1CCN(c2ccc(S(=O)(=O)N3CCOCC3)cc2Cl)CC1", "inhibition": "-0.57%"}
{"smiles": "CC1=CC2=NC(=O)/C(=C/c3coc4ccc(Cl)cc4c3=O)C(=N)N2O1", "inhibition": "7.94%"}
{"smiles": "CCn1c(SCC(=O)Nc2nc3ccccc3s2)nnc1-c1ccc(Br)cc1", "inhibition": "4.22%"}
{"smiles": "Nc1ccc(Nc2nc(-c3cc4ccccc4oc3=O)cs2)cc1", "inhibition": "6.86%"}
{"smiles": "COc1ccc(NS(=O)(=O)c2ccc(C)cc2)c([N+](=O)[O-])c1", "inhibition": "3.88%"}
{"smiles": "O=C(NCc1cccnc1)C(=O)NCC(c1ccco1)N1CCOCC1", "note": "(centres undefined)", "inhibition": "11.1%"}
{"smiles": "COc1cccc(NC(=O)COc2ccccc2C(N)=O)c1", "inhibition": "-6.65%"}
{"smiles": "Cc1sc(NC(=O)CSc2nnc(-c3ccccc3)o2)c(C#N)c1C", "inhibition": "25% (active)"}
{"smiles": "O=C(CSc1ccc(-c2ccc(F)cc2)nn1)NCCc1ccccc1", "inhibition": "-0.33%"}
{"smiles": "COC(=O)c1c(NC(=O)COC(=O)c2ccccc2O)sc2c1CCCCC2", "inhibition": "2.42%"}
{"smiles": "CCCCNC(=O)C1CCN(S(=O)(=O)c2cnc[nH]2)CC1", "inhibition": "14.7%"}
{"smiles": "CCn1c(Cc2ccc(OC)cc2)nnc1SCC(=O)NC1CCCCC1", "inhibition": "5.01%"}
{"smiles": "Cn1nnnc1Sc1ccc([N+](=O)[O-])cc1Cl", "inhibition": "4.02%"}
{"smiles": "Cc1cccc(C)c1NC(=O)CSc1nnc(-c2ccco2)c(-c2ccco2)n1", "inhibition": "17.6%"}
{"smiles": "COc1ccc(-c2ccc(N(C)C)cc2)cc1[C@H]1[C@H]2C=CC[C@@H](C)[C@@H]2C(=O)N1Cc1ccccc1", "inhibition": "0.52%"}
{"smiles": "Cc1nc2ccccc2c2oc(C(=O)N3CCN(C(=O)c4ccco4)CC3)cc12", "inhibition": "25.5% (active)"}
{"smiles": "CCC(c1nnnn1Cc1ccco1)N1CCC(C(N)=O)CC1", "note": "(centres undefined)", "inhibition": "10.1%"}
{"smiles": "Cc1cc(C)c(S(=O)(=O)NCC(=O)O)cc1C", "inhibition": "-7.15%"}
{"smiles": "CC(=O)Cc1nsc(NC(=O)c2ccc(COc3ccccc3)o2)n1", "inhibition": "26.3% (active)"}
{"smiles": "CC(C)Oc1ccc(C(CC(=O)O)NC(=O)C2CCCCC2)cc1", "note": "(centres undefined)", "inhibition": "-1.13%"}
{"smiles": "CCc1c(C)[nH]n(-c2nc(-c3ccccc3)cs2)c1=O", "inhibition": "-3.51%"}
{"smiles": "CCCn1c(SC2C(=O)CC(C)(C)CC2=O)nc2c1c(=O)n(C)c(=O)n2C", "inhibition": "-3.71%"}
{"smiles": "Cc1ccc(C(=O)Nc2ccccc2C(=O)O)cc1NC(=O)COc1c(C)cccc1C", "inhibition": "4.7%"}
{"smiles": "CN1CCN(CC(=O)NC2CCCCC2)CC1", "inhibition": "-3.84%"}
{"smiles": "Cc1cccc(C)c1NS(=O)(=O)c1ccc(OCCNS(C)(=O)=O)cc1", "inhibition": "-0.18%"}
{"smiles": "COc1ccccc1C(=O)NN1C(=O)/C(=C/c2cccn2C)SC1=S", "inhibition": "15.2%"}
{"smiles": "CCN(Cc1ccccc1)C(=O)c1cc(COc2c(F)cccc2F)on1", "inhibition": "5%"}
{"smiles": "CC1(C)OC(=O)C(=NNc2ccccc2[N+](=O)[O-])C(=O)O1", "inhibition": "9.4%"}
{"smiles": "Cc1ccc2nc(N3C(=O)C(O)=C(C(=O)c4cc5ccccc5o4)C3c3cccs3)sc2c1", "note": "(centres undefined)", "inhibition": "10.6%"}
{"smiles": "C=CCn1c(=O)/c(=C/c2ccc(F)cc2)s/c1=C(\\C#N)c1nnc2n1CCCCC2", "inhibition": "20.7%"}
{"smiles": "Cc1cc(SCC(=O)N/N=C/c2ccc(O)c(O)c2)c(C)cc1Br", "inhibition": "-0.74%"}
{"smiles": "CCOC(=O)c1cc(C)sc1/N=C/C1C(=O)CC(C)(C)CC1=O", "inhibition": "1.61%"}
{"smiles": "NC(=NCCc1c[nH]c2ccccc12)NC(=O)c1ccc(Cl)cc1", "inhibition": "2.62%"}
{"smiles": "COc1ccc(/C=N/NC(=O)c2sc(C)nc2C)cc1", "inhibition": "9.79%"}
{"smiles": "O=C(CSCc1ccccc1)N1CCN(c2cccc(C(F)(F)F)c2)CC1", "inhibition": "6.51%"}
{"smiles": "CN(C(=O)c1cc2n(n1)C(C(F)(F)F)CC(c1ccco1)N2)c1ccccc1", "note": "(centres undefined)", "inhibition": "2.19%"}
{"smiles": "CC(=O)NS(=O)(=O)c1ccc(NC(=O)c2ccc3c(c2)C(=O)N(CCC(C)C)C3=O)cc1", "inhibition": "9.98%"}
{"smiles": "CC(C)Cc1nc2oc3c(=O)[nH]cnc3c2c2c1CCCC2", "inhibition": "-0.28%"}
{"smiles": "Cc1ccc(C)c2c1cc(C)c1nnc(SCC(=O)N3CCCc4ccccc43)n12", "inhibition": "3.01%"}
{"smiles": "CCn1c(C(=O)N2CCC(C(=O)NCc3cccs3)CC2)cc2sccc21", "inhibition": "18.2%"}
{"smiles": "Cn1c(C(=O)NC2CCCCC2)cc2c(=O)n(C)c3ccccc3c21", "inhibition": "-0.49%"}
{"smiles": "S=C(c1ccc(Br)cc1)N1CCN(Cc2ccccc2)CC1", "inhibition": "12.5%"}
{"smiles": "[2H]c1c([2H])c([2H])c(-c2nc(N3CCCCCC3)sc2C(=O)c2ccccc2)c([2H])c1[2H]", "inhibition": "6.9%"}
{"smiles": "CN1c2ccsc2C(O)=C(C(=S)Nc2ccccc2)S1(=O)=O", "inhibition": "7.91%"}
{"smiles": "COc1cc(OC)cc(C2C(C#N)=C(N)Oc3n[nH]c(-c4cccnc4)c32)c1", "note": "(centres undefined)", "inhibition": "14.9%"}
{"smiles": "COc1ccccc1C(=O)Nn1c(C2CCC2)nc2ccccc2c1=O", "inhibition": "28.5%"}
{"smiles": "CCCCC(CC)CNC(=O)C1CCCN(S(=O)(=O)c2cnc[nH]2)C1", "note": "(centres undefined)", "inhibition": "24.2% (active)"}
{"smiles": "COc1cc(NC(=S)N2CCCC(CO)C2)cc(OC)c1", "note": "(centres undefined)", "inhibition": "-7.92%"}
{"smiles": "CCOC(=O)C1CCCN(C(=O)c2cc(-c3ccc(F)cc3)nc3ccccc23)C1", "note": "(centres undefined)", "inhibition": "0.66%"}
{"smiles": "CCOC(=O)C1(C(F)(F)F)N=C(C(F)(F)F)Nc2cc(C)c(C)cc21", "note": "(centres undefined)", "inhibition": "1.48%"}
{"smiles": "COc1ccc(OC)c(C2CC(c3c(-c4ccccc4)c4cc(Cl)ccc4[nH]c3=O)=NN2S(C)(=O)=O)c1", "note": "(centres undefined)", "inhibition": "6.89%"}
{"smiles": "O=C(NC1CCN(C(=O)NC2CCCCC2)CC1)c1ccco1", "inhibition": "11.5%"}
{"smiles": "Oc1ccccc1N=Nc1nc(-c2ccccc2)c(-c2ccccc2)[nH]1", "inhibition": "-7.75%"}
{"smiles": "Cc1ccc(-c2cn3cccnc3n2)cc1NC(=O)c1ccc(Br)o1", "inhibition": "24.6% (active)"}
{"smiles": "O=C(CSc1nnc(-c2cccs2)o1)OCc1ccccc1", "inhibition": "5.09%"}
{"smiles": "O=C(CSc1ccc2nnc(-c3ccncc3)n2n1)Nc1ccc2c(c1)OCO2", "inhibition": "5.11%"}
{"smiles": "COc1ccc(C(=O)CSc2cc(C)nc(SCC(=O)c3ccc(C)cc3)n2)cc1", "inhibition": "12.2%"}
{"smiles": "COc1cc(NC(=O)CN(C)Cc2cccc(F)c2)c(C)cc1[N+](=O)[O-]", "inhibition": "13.2%"}
{"smiles": "O=C1c2ccccc2C(=O)N1c1ccc(-c2nc3ccccc3o2)cc1", "inhibition": "-1.24%"}
{"smiles": "O=C(Cc1nn[nH]n1)NCc1ccccc1Cl", "inhibition": "1.85%"}
{"smiles": "Cc1nc2sc3c(c2c(=O)o1)CCC3", "inhibition": "7.65%"}
{"smiles": "C=C1c2ccccc2NC(=O)N1c1ccc(C)cc1", "inhibition": "-1.9%"}
{"smiles": "CCc1nnc(NC(=O)C2CCCN(c3nc(C)cc(C)n3)C2)s1", "note": "(centres undefined)", "inhibition": "3.57%"}
{"smiles": "CCOc1ccc(C(=O)NC2CCN(C(=S)NCc3ccco3)CC2)cc1", "inhibition": "11.3%"}
{"smiles": "Cc1cc(C(=O)COC(=O)c2nccnc2N)c(C)n1C", "inhibition": "6.62%"}
{"smiles": "COc1cc(/C=C/C(=O)OCC(=O)NCc2cccs2)ccc1OC(F)F", "inhibition": "4.72%"}
{"smiles": "COc1cc(/C=C/C(=O)O)cc(S(=O)(=O)N2CCc3ccccc32)c1OC", "inhibition": "7.41%"}
{"smiles": "CCN1C(=S)SC(=O)C1=C1C=C(C)N(CCO)C(C)=C1", "inhibition": "26.2% (active)"}
{"smiles": "COc1ccccc1C(=O)Oc1cc(N)n(S(=O)(=O)c2ccccc2)n1", "inhibition": "11.1%"}
{"smiles": "Cc1cc(OCc2nn[nH]n2)c2c(C)c(CC(=O)O)c(=O)oc2c1", "inhibition": "0.25%"}
{"smiles": "COc1cc(/C=C2\\SC(=S)N(N(C)c3ccccc3)C2=O)ccc1O", "inhibition": "3.49%"}
{"smiles": "Cc1ccc(C2C(=O)N(C3CCC(C)CC3)CC(=O)N2C2CC2)cc1", "note": "(centres undefined)", "inhibition": "6.72%"}
{"smiles": "COc1cc(CNc2ccc(O)cc2)cc(Br)c1OCc1ccccc1F", "inhibition": "7.46%"}
{"smiles": "COc1ccc(C(C)=O)cc1CSc1nncn1C", "inhibition": "4.42%"}
{"smiles": "CCOc1ccc(C2CC(=O)NC3=C2C(=O)CCC3)cc1Cl", "note": "(centres undefined)", "inhibition": "1.99%"}
{"smiles": "CN(NS(=O)(=O)c1ccc(Cl)cc1)c1ncc(C(F)(F)F)cc1Cl", "inhibition": "3.99%"}
{"smiles": "CCOc1ccccc1N(C(=O)Nc1ccc(Cl)cc1)C1=NCCS1", "inhibition": "-3.04%"}
{"smiles": "CCCCn1c(N)c(S(=O)(=O)c2ccc(C)cc2)c2nc3ccccc3nc21", "inhibition": "12.5%"}
{"smiles": "Cc1ccc(C(=O)Nc2nc3nc(-c4ccccc4)cc(=O)n3[nH]2)cc1", "inhibition": "25.9% (active)"}
{"smiles": "COC(=O)c1sccc1NC(=O)CSCCc1ccccn1", "inhibition": "4.36%"}
{"smiles": "O=c1oc2c(CN3CCOCC3)c(O)ccc2c2ccccc12", "inhibition": "3.91%"}
{"smiles": "Cc1oc2c(CN3CCCC3)c(O)ccc2c(=O)c1-c1ccc(Br)cc1", "inhibition": "17.5%"}
{"smiles": "CC1=CCC2C(=O)N(c3ccc(S(N)(=O)=O)cc3)C(=O)C2C1", "note": "(centres undefined)", "inhibition": "2.35%"}
{"smiles": "c1ccc(SCc2nc(-c3cccnc3)no2)cc1", "inhibition": "2.83%"}
{"smiles": "CCOC(=O)c1cc(-c2cc3ccccc3o2)nc2c1c(=O)[nH]c(=O)n2CCOC", "inhibition": "6.31%"}
{"smiles": "c1ccc(Nc2nc(N3CCCCC3)nc(N3CCCCC3)n2)cc1", "inhibition": "2.1%"}
{"smiles": "CC(=O)Oc1cc2oc(=O)c3c(c2cc1Cl)CCC3", "inhibition": "38.1%"}
{"smiles": "O=C(O)c1ccccc1-c1ccc(/C=C/c2cc(C(F)(F)F)[nH]c(=O)n2)o1", "inhibition": "15.6%"}
{"smiles": "COc1ccc(OC)c(/C=C2\\SC(=S)N(N3CCOCC3)C2=O)c1", "inhibition": "6.71%"}
{"smiles": "COC(=O)c1ccc(OS(=O)(=O)N(C)C)cc1", "inhibition": "-0.39%"}
